Measured values published in PubChem BioAssay (Tox21).
Records with an inconclusive call do not appear. Active and inactive are the calls of the source. Unless noted, the call rests on the fitted dose curve; in most records, active means well fitted curve in the direction sought with a large enough effect in the repeat runs; inconclusive means weak or mixed curves; inactive means no such curve, though single readings can be large; an effect the other way counts as inactive or inconclusive.

Assays:
[1] = A CellTox Green Cytotoxicity Assay to monitor cytotoxicity in HEK293 cells - 16 hour (AID 1224888); further: nearly all actives have a fitted effect of over 35% in size
How it was run: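 Homogeneous no-lysis format: HEK293 cell suspension mixed with CellTox Green reagent, seeded, incubated 5 h at 37 C/5% CO2, then dosed by pintool with compound in DMSO.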

[2] = qHTS RealTime-Glo MT Cell Viability Assay in HepG2 cells - 0 hour (AID 1224889); further: nearly all actives have a fitted effect of over 50% in size
How it was run: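 Tox21 10K library screened in qHTS format on HepG2 cells carrying RealTime-Glo reagents. Compounds were added after a 5 h preincubation, and the luminescent signal from continuous culture was measured repeatedly during 40 h treatment.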

[3] = A CellTox Green Cytotoxicity Assay to monitor cytotoxicity in HepG2 cells - 8 hour (AID 1224890); further: nearly all actives have a fitted effect of over 45% in size
How it was run: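 Fluorescent DNA-binding dye, 600 HepG2 cells/well, 5 h preincubation then compound in DMSO; same plates read at 0–40 h, 37 C.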

[4] = qHTS assay to identify small molecule antagonists of the estrogen receptor alpha (ER-alpha) signaling pathway using the BG1 cell line in the presence of 0.1 nM 17-beta-estradiol - cell viability counter screen (AID 1259241); further: nearly all actives have a fitted effect of over 40% in size
How it was run: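 Cells were plated and left 24 hr, compounds in DMSO were pinned in, 17beta-estradiol was added to 0.1 nM final, and after 22 hr CellTiter-Fluor reagent was added for 30 min before fluorescence was read.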

[5] = qHTS assay to identify small molecule antagonists of the androgen receptor (AR) signaling pathway using the MDA cell line in the presence of 0.5 nM R1881 - cell viability counter screen (AID 1259242); further: nearly all actives have a fitted effect of over 45% in size
How it was run: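 Human breast carcinoma MDA-kb2 cells, cultured without CO2, receive compounds alongside 0.5 nM (final) R1881 agonist. After 16 hr at 37C, viability is taken as live-cell protease signal.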

[6] = molecular target: Androgen receptor (Homo sapiens) (UniProt P10275); test: qHTS assay to identify small molecule antagonists of the androgen receptor (AR) signaling pathway using the MDA cell line in the presence of 0.5 nM R1881 (AID 1259243); further: nearly all actives have a fitted effect of over 50% in size
Androgen receptor (Homo sapiens), sequence (P10275 whole entry, looked up): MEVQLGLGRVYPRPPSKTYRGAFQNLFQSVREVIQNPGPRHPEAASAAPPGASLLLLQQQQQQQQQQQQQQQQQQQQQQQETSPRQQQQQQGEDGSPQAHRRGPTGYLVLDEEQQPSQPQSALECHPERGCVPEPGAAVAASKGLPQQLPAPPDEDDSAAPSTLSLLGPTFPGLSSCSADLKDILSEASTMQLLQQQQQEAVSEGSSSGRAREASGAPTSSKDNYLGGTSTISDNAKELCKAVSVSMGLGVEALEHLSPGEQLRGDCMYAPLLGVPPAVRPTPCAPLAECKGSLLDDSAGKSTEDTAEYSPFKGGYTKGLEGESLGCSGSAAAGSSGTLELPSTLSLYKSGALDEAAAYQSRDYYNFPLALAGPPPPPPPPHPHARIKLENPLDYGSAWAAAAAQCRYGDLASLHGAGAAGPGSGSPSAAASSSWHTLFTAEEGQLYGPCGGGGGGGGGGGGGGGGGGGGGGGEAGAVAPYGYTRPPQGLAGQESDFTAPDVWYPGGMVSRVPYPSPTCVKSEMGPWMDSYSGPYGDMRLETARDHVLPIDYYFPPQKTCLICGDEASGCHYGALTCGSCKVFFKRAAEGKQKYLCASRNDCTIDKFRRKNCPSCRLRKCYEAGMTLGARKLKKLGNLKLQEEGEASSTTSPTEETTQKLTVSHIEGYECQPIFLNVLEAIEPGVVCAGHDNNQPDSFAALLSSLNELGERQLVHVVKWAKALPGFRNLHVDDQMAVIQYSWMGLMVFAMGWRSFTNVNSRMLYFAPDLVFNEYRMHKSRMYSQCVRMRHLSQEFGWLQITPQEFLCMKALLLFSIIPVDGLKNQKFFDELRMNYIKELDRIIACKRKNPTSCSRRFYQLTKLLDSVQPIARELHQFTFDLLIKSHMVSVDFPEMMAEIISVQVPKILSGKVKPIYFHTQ
How it was run: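 Cells: MDA-kb2 (MMTV-luc). Stimulus: 0.5 nM R1881. Time: 16 hr, 37C, no CO2. Detection: ONE-Glo luminescence after 30 min at RT.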

[7] = molecular target: Estrogen receptor (Homo sapiens) (UniProt P03372); test: qHTS assay to identify small molecule antagonists of the estrogen receptor alpha (ER-alpha) signaling pathway using the BG1 cell line in the presence of 0.1 nM 17-beta-estradiol (AID 1259244); further: nearly all actives have a fitted effect of over 50% in size
Estrogen receptor (Homo sapiens), sequence (P03372 whole entry, looked up): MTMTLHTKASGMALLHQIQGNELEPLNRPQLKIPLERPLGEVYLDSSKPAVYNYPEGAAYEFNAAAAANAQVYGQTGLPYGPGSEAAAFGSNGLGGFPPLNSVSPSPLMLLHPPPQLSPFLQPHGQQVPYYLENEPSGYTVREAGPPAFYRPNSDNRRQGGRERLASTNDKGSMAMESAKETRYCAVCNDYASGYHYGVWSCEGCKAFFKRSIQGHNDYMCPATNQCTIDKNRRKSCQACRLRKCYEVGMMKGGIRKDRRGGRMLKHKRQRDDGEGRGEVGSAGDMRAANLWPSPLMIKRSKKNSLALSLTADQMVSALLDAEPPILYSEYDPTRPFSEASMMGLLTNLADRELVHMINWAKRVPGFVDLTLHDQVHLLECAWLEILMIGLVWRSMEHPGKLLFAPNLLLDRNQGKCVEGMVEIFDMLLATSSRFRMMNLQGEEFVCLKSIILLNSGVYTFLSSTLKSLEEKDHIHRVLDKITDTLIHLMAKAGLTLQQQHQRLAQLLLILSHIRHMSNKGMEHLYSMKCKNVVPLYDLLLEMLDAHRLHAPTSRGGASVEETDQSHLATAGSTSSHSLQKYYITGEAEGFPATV
How it was run: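 Seeding of stripped-serum-adapted VM7Luc4E2 cells, 24 h attachment, compound transfer, then 0.1 nM final 17beta-estradiol; after 22 h incubation, ONE-Glo reagent and luminescence reading.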

[8] = qHTS assay to identify small molecule HDAC inhibitors - cell viability counter screen (AID 1259365); further: series mostly up to about 92 µM; nearly all actives have a fitted effect of over 50% in size
How it was run: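 Counter screen in wild-type HCT-116 cells: compounds dissolved in DMSO are pin-transferred onto overnight-plated cells and left 2hr at 37C. ATP-based CellTiter-Glo luminescence then measures viable cells.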

[9] = qHTS assay to identify small molecule agonists of the sonic hedgehog signaling (Shh) pathway - cell viability counter screen (AID 1259366); further: nearly all actives have a fitted effect of over 50% in size
How it was run: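 Cells are plated at 2,000 per well and left 4hr at 37C, 5% CO2 before compound addition. After 23hr of treatment, CellTiter-Fluor reagent is added for 1hr at 37C and fluorescence is measured.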

[10] = qHTS assay to identify small molecule antagonists of the sonic hedgehog signaling (Shh) pathway - cell viability counter screen (AID 1259367); further: nearly all actives have a fitted effect of over 55% in size
How it was run: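 Conditioned medium drove Shh signaling in 3T3 Gli1-Luc cells exposed to compounds at 37C and 5% CO2. Viability was determined from CellTiter-Fluor fluorescence, with reagent incubated 1 hr after 23 hr of treatment.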

[11] = qHTS assay to identify small molecule agonists of the sonic hedgehog signaling (Shh) pathway (AID 1259368; calls by dose curve;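 further: NIH/3T3-derived 3T3Gli1-Luc cells carrying a stable Gli1-driven firefly luciferase reporter; series mostly up to about 92 µM; nearly all actives have a fitted effect of over 15% in size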)
How it was run: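 Stable NIH/3T3 Gli1-Luc reporter clone; 24 hr cpd exposure after a 4 hr settling period; luminescence endpoint.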

[12] = qHTS assay to identify small molecule antagonists of the sonic hedgehog signaling (Shh) pathway (AID 1259369; calls by dose curve; further: nearly all actives have a fitted effect of over 45% in size)
How it was run: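 Gli1 transcriptional reporter (firefly Luc) in NIH/3T3 background, conditioned-medium activated. 24hr exposure, luminescence endpoint.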

[13] = molecular target: Estrogen receptor beta (Homo sapiens) (UniProt Q92731); test: qHTS assay to identify small molecule agonists of the estrogen receptor beta (ER-beta) signaling pathway (AID 1259377; active means well fitted activation curve with a large enough effect in the signal ratio in the repeat runs, not every such curve was filed as active; the % refers to the signal ratio)
Estrogen receptor beta (Homo sapiens), sequence (Q92731 whole entry, looked up, the tested form may be a part): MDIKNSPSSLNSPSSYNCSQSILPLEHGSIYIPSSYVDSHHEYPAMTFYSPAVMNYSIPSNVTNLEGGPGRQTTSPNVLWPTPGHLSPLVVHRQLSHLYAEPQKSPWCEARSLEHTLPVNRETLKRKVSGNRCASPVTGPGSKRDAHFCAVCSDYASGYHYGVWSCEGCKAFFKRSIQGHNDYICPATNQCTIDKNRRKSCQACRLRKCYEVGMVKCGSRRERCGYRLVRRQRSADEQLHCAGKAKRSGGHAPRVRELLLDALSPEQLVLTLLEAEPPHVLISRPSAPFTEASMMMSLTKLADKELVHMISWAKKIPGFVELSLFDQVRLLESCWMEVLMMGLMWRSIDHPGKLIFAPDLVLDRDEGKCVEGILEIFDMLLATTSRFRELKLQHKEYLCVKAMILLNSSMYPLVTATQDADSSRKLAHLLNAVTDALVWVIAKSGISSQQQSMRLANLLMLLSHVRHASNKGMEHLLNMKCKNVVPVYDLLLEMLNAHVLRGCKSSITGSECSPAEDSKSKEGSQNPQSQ
How it was run: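 Agonist mode cell assay in GripTite HEK293T cells expressing an ER-beta fusion that drives beta-lactamase from an Upstream Activator Sequence; 16 hr compound exposure at 37C, then 2 h LiveBLAzer B/G FRET substrate at room temperature, fluorescence read-out.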

[14] = molecular target: Estrogen receptor beta (Homo sapiens) (UniProt Q92731); test: qHTS assay to identify small molecule antagonists of the estrogen receptor beta (ER-beta) signaling pathway (AID 1259378; active means well fitted inhibition curve with a large enough effect in the signal ratio in the repeat runs, not every such curve was filed as active; the % refers to the signal ratio)
How it was run: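 ER-beta-UAS-bla HEK293T (GripTite) cells in 2% charcoal-stripped FBS medium were preincubated 6 hr at 37C, dosed with compound, then stimulated with 1 nM E2 (final) for 16 hr; beta-lactamase reporter read by B/G FRET fluorescence after 2 hr substrate loading.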

[15] = qHTS assay to identify small molecule agonists of the androgen receptor (AR) signaling pathway in the presence of an antagonist - cell viability counter screen (AID 1259379);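 further: MDA-kb2 human breast cancer cells carrying an MMTV luciferase reporter; series mostly up to about 92 µM; nearly all actives have a fitted effect of over 25% in size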
How it was run: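 Counter screen for cell viability run in parallel with the AR agonist-mode luciferase assay. MDA-kb2 cells were co-treated with nilutamide (3.0uM final) and compounds, then incubated 16 hr at 37C, and CellTiter-Fluor fluorescence was measured.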

[16] = molecular target: Androgen receptor (Homo sapiens) (UniProt P10275); test: qHTS assay to identify small molecule agonists of the androgen receptor (AR) signaling pathway in the presence of an antagonist (AID 1259381; calls by dose curve; further: nearly all actives have a fitted effect of over 15% in size)
How it was run: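 AR antagonist background: nilutamide 3.0uM final. Cell line: MDA-kb2, MMTV-driven luciferase, responsive to both AR and GR. Exposure 16hr, 37C, no CO2; ONE-Glo luminescence.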

[17] = qHTS RealTime-Glo MT Cell Viability Assay in HEK293 cells - 8 hour (AID 1224887)
How it was run: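 Measured as luminescence from the same continuously cultured HEK293 wells at successive time points (0, 8, 16, 24, 32, 40 h) after compound addition. Reagent present from seeding; dosing at 5 h; incubation 37 C.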

[18] = qHTS assay to identify small molecule HDAC inhibitors (AID 1259364);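 further: wild-type HCT-116 cells with endogenous class I/II HDAC activity; top concentration of the series differs between compounds; nearly all actives have a fitted effect of over 45% in size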
How it was run: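 After a 2 hr compound incubation (37C, 5% CO2), HCT-116 cells seeded at 1,500/well the day before received HDAC-Glo reagent; signal read as luminescence after 30 min at room temperature.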

[19] = qHTS assay to identify small molecule agonists of the estrogen receptor beta (ER-beta) signaling pathway - cell viability counter screen (AID 1259380); further: nearly all actives have a fitted effect of over 30% in size
How it was run: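 In this qHTS counter screen, HEK293T cells carrying an ER-beta/UAS beta-lactamase reporter, grown in 2% charcoal-stripped FBS, received compound for 16 hr; ATP-based CellTiter-Glo luminescence was then read after 30 min at room temperature.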

[20] = qHTS assay to identify small molecule phospholipidosis (PLD) inducers (AID 1259344; active means well fitted curve in the direction sought with a large enough effect; an effect the other way counts as inactive or inconclusive)
How it was run: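 After 4 h attachment on collagen I, HepG2 cells were dosed with compound alongside LipidTOX Red, kept 24 h at 37 C, fixed, and imaged for lamellar phospholipid pits.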
On the % scale 0 is the no-effect control and ±100 the full control effect.

CC(=O)OC1CCCCC1C(C)(C)C (configuration not stated)
inactive: Potency [1] | Potency [2] | Potency [3] | outcome [4] | outcome [5] | Potency [6] | outcome [7] | outcome [8] | outcome [9] | outcome [10] | outcome [11] | Potency [12] | Potency [13] | Potency [14] | outcome [15] | outcome [16]

C=CCCCCCCCC
inactive: Potency [17] | Potency [2] | Potency [3] | outcome [4] | outcome [5] | Potency [18] | outcome [8] | outcome [9] | outcome [10] | outcome [11] | Potency [12] | outcome [15] | outcome [19]

O=C(O)c1cc2ccccc2nc1C(=O)O
inactive: Potency [17] | Potency [2] | Potency [3] | outcome [4] | outcome [5] | outcome [7] | outcome [8] | outcome [9] | outcome [10] | outcome [11] | Potency [12] | Potency [13] | Potency [14] | outcome [15] | outcome [19]

Cc1c(NC(=O)c2cccnc2)c(=O)n(-c2ccccc2)n1C
inactive: Potency [17] | Potency [2] | Potency [3] | outcome [4] | outcome [7] | outcome [20] | Potency [18] | outcome [8] | outcome [9] | outcome [10] | outcome [11] | Potency [12] | outcome [15] | outcome [19]

COc1nc(N)nc2nc[nH]c12
inactive: Potency [1] | Potency [2] | Potency [3] | outcome [4] | outcome [5] | outcome [7] | Potency [18] | outcome [8] | outcome [9] | outcome [10] | outcome [11] | Potency [12] | Potency [13] | Potency [14] | outcome [15] | outcome [19]

c1ccc2c(CC3=NCCN3)cccc2c1
inactive: Potency [17] | Potency [2] | Potency [3] | outcome [4] | outcome [5] | outcome [20] | Potency [18] | outcome [8] | outcome [9] | outcome [10] | outcome [11] | Potency [12] | outcome [15]

COC(=O)/C=C\C(=O)O
inactive: Potency [17] | Potency [3] | outcome [4] | outcome [5] | outcome [7] | Potency [18] | outcome [8] | outcome [9] | outcome [10] | outcome [11] | Potency [12] | Potency [13] | Potency [14] | outcome [15]

[O]=[Mo](=[O])=[O]
inactive: activity change [1] -32.5% [at 15.8 µM, hits give high values] | activity change, negative = cytotoxicity [2] 1.95% [at 15.8 µM] | cytotoxicity increase [3] -8.17% [at 15.8 µM] | activity change, negative = cytotoxicity [4] 0.14% [at 19 µM] | viability change, negative = cytotoxic [5] 3.82% [at 19 µM] | activity change, negative = inhibition [7] 3.96% [at 19 µM] | activity change, negative = inhibition [18] 3.49% [at 19 µM] | activity change, negative = cytotoxicity [8] 3.01% [at 19 µM] | viability change, negative = cytotoxic [9] 1.33% [at 19 µM] | viability change, negative = cytotoxic [10] 0.3% [at 19 µM] | activity change [11] -1.33% [at 18.9 µM] | activity change, negative = inhibition [12] -0.431% [at 19 µM] | activation [13] -1.75% [at 19 µM] | activity, negative = inhibition [14] 0.823% [at 19 µM] | activity change, negative = cytotoxicity [15] 2.34% [at 19 µM] | activity change, negative = cytotoxicity [19] 3.4% [at 19 µM]
